This is one part of the list. Active and inactive are the calls of the source.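 Rule for the calls: active = mean activation over three repeats above the cutoff from the earlier oxytocin receptor agonist screen (cut at about 20% in these data); inactive = the rest.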
molecular target: Oxytocin receptor (Homo sapiens) (UniProt P30559); experiment: oxytocin receptor activation, calcium signal – fluorescence, CHO-OTR cells, triplicate, counter-screen for V1R agonist project (AID 434969); details: Fluo-8 calcium fluorescence, at 3 µM, stronger effect = higher value;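 note: peak over minimum fluorescence ratio within a 100 second FLIPR read; 0% = DMSO only wells and 100% = oxytocin high control wells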
Sequence (P30559 whole entry, looked up): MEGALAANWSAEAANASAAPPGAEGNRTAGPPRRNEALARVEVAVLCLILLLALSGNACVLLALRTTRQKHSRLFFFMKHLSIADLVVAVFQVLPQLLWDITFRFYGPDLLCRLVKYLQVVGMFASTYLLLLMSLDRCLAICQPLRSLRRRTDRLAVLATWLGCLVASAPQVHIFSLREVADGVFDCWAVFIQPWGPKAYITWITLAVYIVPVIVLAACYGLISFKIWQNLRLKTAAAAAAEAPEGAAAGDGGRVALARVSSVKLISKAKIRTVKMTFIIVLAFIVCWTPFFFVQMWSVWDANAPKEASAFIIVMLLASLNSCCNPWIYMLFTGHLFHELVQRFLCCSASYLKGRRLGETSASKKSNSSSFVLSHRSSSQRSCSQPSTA

| SMILES | activation |
| --- | --- |
| O=C(CN1CCN(c2cccc(Cl)c2)CC1)Nc1ccc(S(=O)(=O)N2CCOCC2)cc1 | 5.65% (inactive) |
| O=C(c1ccccc1)c1ccc(OCC(O)CN2CCCC2)cc1 (stereo not drawn) | 2.06% (inactive) |
| CC1(C)S[C@@H]2[C@H](N=CN3CCCCCC3)C(=O)N2[C@H]1C(=O)O | 0.49% (inactive) |
| CCN(CC)c1ccc(/C=N/NC(=O)c2cnccn2)c(O)c1 | 9.1% (inactive) |
| O=c1c2cc(Br)ccc2nc(-c2cccc(Cl)c2)n1O | 15.4% (inactive) |
| Fc1cccc(Cl)c1COc1ccc(-c2nnco2)cc1 | -0.58% (inactive) |
| CCN(CC)c1ccc2cc(C(N)=O)/c(=N\NC(=O)c3ccncc3)oc2c1 | 15.6% (inactive) |
| Cc1cc(C)c(/C=C2\C(=O)Nc3ccccc32)[nH]1 | 16.6% (inactive) |
